Data on 20 compounds can be found in PubChem BioAssay (NCATS).

Results filed as inconclusive are left out. A call without a number means that no potency is given here. Calls of active or inactive are those of the source. Calls come from the whole dose curve; as a rule, active = well fitted cell-killing curve with a large enough effect; inconclusive = small, poorly fitted or top-dose-only effect; inactive = flat fitted curve, though single readings scatter.

The nature of the first assay: Cell Viability - LYMP2-019 (AID 973).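 Note: cells exposed to compound for 24 h at 37 °C; nearly all actives have a fitted effect of over 55% in size.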 As to conditions: LYMP2-019 lymphoblastoid cell line viability; series mostly up to 92.2 µM. In a few lines: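 Cells plated at 2500/well and allowed 5 hr at 37 C before compound addition. After 24 hr incubation, CellTiter-Glo reagent was added, plates sat 30 min at room temperature, and luminescence was recorded.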
Regarding `CC12CCC(CC1)C(C)(C)O2`, the compound was classed as inactive.
Take `CCCCCCCCCCCCOS(=O)(=O)O`: the outcome was inactive.
Same read-out and setting: as for `O=C1c2c(O)cccc2Cc2cccc(O)c21`, the entry is “inactive”; as for `[Cl][In]([Cl])[Cl]`, “inactive”; as for `O=C1O[C@H]([C@@H](O)CO)C(O)=C1O`, “inactive”.
In the case of `COc1ccccc1O`, the result was inactive.
On to `Cc1cc2nc3c(=O)[nH]c(=O)nc-3n(C[C@H](O)[C@H](O)[C@H](O)CO)c2cc1C`, for which the compound was classed as inactive.
Take `CCCCOC(=O)c1ccc(O)cc1`: the compound was called inactive.
As to `CC1(C)[C@@H]2CC[C@@]1(C)C(=O)C2`, the outcome was inactive.
The same measure, in the same setting: as for `NCCNCCNCCN`, the entry is “inactive”.
Take `Cc1cc(CC(=O)O)n(C)c1C(=O)c1ccc(Cl)cc1`: the compound was called inactive.
Take `C[C@]12C[C@H](O)[C@H]3[C@@H](CCC4=CC(=O)CC[C@@]43C)[C@@H]1CC[C@@H]2C(=O)CO`: the compound was classed as inactive.
Regarding `Oc1cccc(O)c1`, the compound was called inactive.
As to `NCCNCCNCCNCCN`, the compound was classed as inactive.

The next assay is described as follows: Cell Viability - LYMP2-021 (AID 974).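 Note: compound exposure lasts 24 hours at 37 °C; nearly all actives have a fitted effect of over 55% in size.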 Note: potency is the fitted concentration of half-maximal effect. The settings on record: LYMP2-021 lymphoblastoid cells viability; series mostly up to 92.2 µM. In a few lines: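 Concentration-response cytotoxicity in a human lymphoblastoid line: 24 hr treatment at 37 C in complete culture medium, tetraoctylammonium bromide as positive control, luminescent ATP quantitation as viability measure.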
Take `NC(=O)c1ncn([C@@H]2O[C@H](CO)[C@@H](O)[C@H]2O)n1`: the Potency entry was “inactive”.
In the case of `CC12CCC(CC1)C(C)(C)O2`, the Potency entry is “inactive”.
Same read-out and setting: as for `CCCCCCCCCCCCOS(=O)(=O)O`, the entry is “inactive”; as for `O=C1c2c(O)cccc2Cc2cccc(O)c21`, “inactive”; as for `[Cl][In]([Cl])[Cl]`, “inactive”.
Still for that read-out and setting: as for `O=C1O[C@H]([C@@H](O)CO)C(O)=C1O`, the entry is “inactive”; as for `COc1ccccc1O`, “inactive”; as for `Cc1cc2nc3c(=O)[nH]c(=O)nc-3n(C[C@H](O)[C@H](O)[C@H](O)CO)c2cc1C`, “inactive”.
In the case of `Cc1c(O)cccc1C(=O)N[C@@H](CSc1ccccc1)[C@H](O)CN1C[C@H]2CCCC[C@H]2C[C@H]1C(=O)NC(C)(C)C`, the Potency is 50.1 µM (active).
Take `CCCCOC(=O)c1ccc(O)cc1`: the Potency result is “inactive”.
On to `CC1(C)[C@@H]2CC[C@@]1(C)C(=O)C2`, for which the Potency entry was “inactive”.
Take `NCCNCCNCCN`: the Potency result is “inactive”.
`Cc1cc(CC(=O)O)n(C)c1C(=O)c1ccc(Cl)cc1`: the Potency result is “inactive”.
The same measure, in the same setting: as for `Nc1ccc(S(=O)(=O)Nc2nccs2)cc1`, the entry is “inactive”; as for `C[C@]12C[C@H](O)[C@H]3[C@@H](CCC4=CC(=O)CC[C@@]43C)[C@@H]1CC[C@@H]2C(=O)CO`, “inactive”; as for `Oc1cccc(O)c1`, “inactive”.
In the case of `NC(=O)N/N=C/c1ccc([N+](=O)[O-])o1`, the Potency entry was “inactive”.
As for `NCCNCCNCCNCCN`, the Potency result is “inactive”.

A short description of the next assay: Cell Viability - LYMP2-023 (AID 975).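 Note: cells exposed to compound for 24 hours at 37 °C; nearly all actives have a fitted effect of over 55% in size.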 Note: potency is the fitted concentration of half-maximal effect. As to conditions: LYMP2-023 lymphoblastoid cell viability; series mostly up to 92.2 µM. Summed up:
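Concentration-dependent drop in intracellular ATP measures acute cytotoxicity in a human lymphoblastoid line treated for 24 hours in complete culture medium. AC50 values are taken from Hill-equation fits of qHTS data.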
For `NC(=O)c1ncn([C@@H]2O[C@H](CO)[C@@H](O)[C@H]2O)n1`, the Potency result is “inactive”.
Take `CC12CCC(CC1)C(C)(C)O2`: the Potency entry was “inactive”.
Consider `CCCCCCCCCCCCOS(=O)(=O)O`, for which the Potency result was “inactive”.
Still for that read-out and setting: the entry for `O=C1c2c(O)cccc2Cc2cccc(O)c21` is “inactive”.
Regarding `[Cl][In]([Cl])[Cl]`, the Potency entry is “inactive”.
With `O=C1O[C@H]([C@@H](O)CO)C(O)=C1O`, the Potency result is “inactive”.
With `COc1ccccc1O`, the Potency entry was “inactive”.
For `Cc1cc2nc3c(=O)[nH]c(=O)nc-3n(C[C@H](O)[C@H](O)[C@H](O)CO)c2cc1C`, the Potency entry is “inactive”.
The same measure, in the same setting: as for `Cc1c(O)cccc1C(=O)N[C@@H](CSc1ccccc1)[C@H](O)CN1C[C@H]2CCCC[C@H]2C[C@H]1C(=O)NC(C)(C)C`, the figure is 50.1 µM (active).
Same read-out and setting: as for `CCCCOC(=O)c1ccc(O)cc1`, the entry is “inactive”.
Same read-out and setting: the entry for `CC1(C)[C@@H]2CC[C@@]1(C)C(=O)C2` is “inactive”; for `NCCNCCNCCN` it is “inactive”; for `Cc1cc(CC(=O)O)n(C)c1C(=O)c1ccc(Cl)cc1` it is “inactive”.
For `Nc1ccc(S(=O)(=O)Nc2nccs2)cc1`, the Potency entry was “inactive”.
`C[C@]12C[C@H](O)[C@H]3[C@@H](CCC4=CC(=O)CC[C@@]43C)[C@@H]1CC[C@@H]2C(=O)CO`: the Potency entry is “inactive”.
Still for that read-out and setting: as for `Oc1cccc(O)c1`, the entry is “inactive”; as for `NCCNCCNCCNCCN`, “inactive”.

Another assay in a line: Cell Viability - LYMP2-025 (AID 976).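 Note: cells exposed to compound for 24 h at 37 °C.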 As to conditions: LYMP2-025 lymphoblastoid cell viability; series mostly up to 92.2 µM. Summed up: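 In qHTS format, LYMP2-025 lymphoblastoid cells in complete culture medium received compound for 24 hr; ATP-based CellTiter-Glo signal gave viability, with AC50 derived by Hill equation.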
As for `NC(=O)c1ncn([C@@H]2O[C@H](CO)[C@@H](O)[C@H]2O)n1`, the outcome was inactive.
Same read-out and setting: as for `CCCCCCCCCCCCOS(=O)(=O)O`, the entry is “inactive”; as for `O=C1c2c(O)cccc2Cc2cccc(O)c21`, “inactive”.
As for `[Cl][In]([Cl])[Cl]`, the outcome was inactive.
For the compound `O=C1O[C@H]([C@@H](O)CO)C(O)=C1O`, the compound was called inactive.
With `COc1ccccc1O`, the outcome was inactive.
For `Cc1cc2nc3c(=O)[nH]c(=O)nc-3n(C[C@H](O)[C@H](O)[C@H](O)CO)c2cc1C`, the compound was classed as inactive.
On to `CN(C)CCC=C1c2ccccc2CCc2ccccc21`, for which the outcome was inactive.
Consider `CCCCOC(=O)c1ccc(O)cc1`, for which the result was inactive.
On to `CC1(C)[C@@H]2CC[C@@]1(C)C(=O)C2`, for which the outcome was inactive.
On the same count and under the same terms, the entry for `NCCNCCNCCN` is “inactive”; for `Cc1cc(CC(=O)O)n(C)c1C(=O)c1ccc(Cl)cc1` it is “inactive”.
For the compound `Nc1ccc(S(=O)(=O)Nc2nccs2)cc1`, the compound was called inactive.
`C[C@]12C[C@H](O)[C@H]3[C@@H](CCC4=CC(=O)CC[C@@]43C)[C@@H]1CC[C@@H]2C(=O)CO`: the compound was classed as inactive.
`Oc1cccc(O)c1`: the outcome was inactive.
For `COC(=O)C1=C(C)NC(C)=C(C(=O)OC)C1c1ccccc1[N+](=O)[O-]`, the compound was classed as inactive.
The same measure, in the same setting: as for `NCCNCCNCCNCCN`, the entry is “inactive”.

Another assay is described as follows: Cell Viability - LYMP2-002 (AID 977).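 Note: compound exposure lasted 24 h at 37 °C.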 The settings on record: LYMP2-002 lymphoblastoid cell viability, qHTS; series mostly up to 92.2 µM. In a few lines:
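Cytotoxicity is scored as concentration-dependent loss of cellular ATP in a human lymphoblastoid line after 24 hr compound treatment at 37 C. AC50 is obtained by modelling concentration-response data with the Hill equation.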
For orientation: qHTS replaces the single test concentration by a dilution series.
Consider `NC(=O)c1ncn([C@@H]2O[C@H](CO)[C@@H](O)[C@H]2O)n1`, for which the outcome was inactive.
Same read-out and setting: the entry for `CC12CCC(CC1)C(C)(C)O2` is “inactive”.
Regarding `CCCCCCCCCCCCOS(=O)(=O)O`, the call was inactive.
Turning to `O=C1c2c(O)cccc2Cc2cccc(O)c21`, the compound was called inactive.
On the same count and under the same terms, the entry for `[Cl][In]([Cl])[Cl]` is “inactive”; for `O=C1O[C@H]([C@@H](O)CO)C(O)=C1O` it is “inactive”; for `COc1ccccc1O` it is “inactive”.
Regarding `Cc1cc2nc3c(=O)[nH]c(=O)nc-3n(C[C@H](O)[C@H](O)[C@H](O)CO)c2cc1C`, the compound was called inactive.
Consider `CCCCOC(=O)c1ccc(O)cc1`, for which the compound was called inactive.
As to `CC1(C)[C@@H]2CC[C@@]1(C)C(=O)C2`, the compound was classed as inactive.
In the case of `NCCNCCNCCN`, the compound was classed as inactive.
In the case of `Cc1cc(CC(=O)O)n(C)c1C(=O)c1ccc(Cl)cc1`, the compound was classed as inactive.
On the same count and under the same terms, as for `Nc1ccc(S(=O)(=O)Nc2nccs2)cc1`, the entry is “inactive”; as for `C[C@]12C[C@H](O)[C@H]3[C@@H](CCC4=CC(=O)CC[C@@]43C)[C@@H]1CC[C@@H]2C(=O)CO`, “inactive”; as for `Oc1cccc(O)c1`, “inactive”.
Take `NCCNCCNCCNCCN`: the compound was called inactive.
